The results in this text go back to PubChem BioAssay (Tox21).

“And” between values parts separate entries of the source, which are not always exact repeats. Equal values may be shown once. Inconclusive results are not listed. Values without a mark were called inactive. The source made the active and inactive calls. Calls come from the whole dose curve; as a rule, active = well fitted cell-killing curve with a large enough effect in the repeat runs; inconclusive = weak or mixed curves, or effect the other way; inactive = flat fitted curve, though single readings scatter.
% is set by controls: 0 for no effect and ±100 for the full control effect; potency is the fitted concentration of half-maximal effect.

The assay is described as follows: qHTS RealTime-Glo MT Cell Viability Assay in HEK293 cells - 24 hour (AID 1224886). For activity change, negative = cytotoxicity: top concentration of the series differs between compounds. Note: nearly all actives have a fitted effect of over 50% in size. Particulars: RealTime-Glo luminescence; series mostly up to 76.8 µM; activity change, negative = cytotoxicity: at the top concentration. An excerpt: National Center for Advancing Translational Sciences [NCATS]
NIH Chemical Genomics Center [NCGC]
U.S. Environmental Protection Agency [EPA]
National Institutes of Environmental Health Sciences [NIEHS]
National Toxicology Program [NTP]
U.S. Food and Drug Administration [FDA]
Measure of cell viability is critical in the cell-base assay. Analysis of cell viability is necessary for the characterization of cell responses to cytotoxic drugs and environmental stress. A RealTime-Glo MT Cell Viability Assay to monitor cell viability in real time of continues cell culture during 40 hours of compound treatment was used to screen Tox21 10K library compounds in Hek293 cells. The RealTime-Glo MT Cell Viability Assay is a nonlytic, homogeneous, bioluminescent method to measure cell viability in real time using a simple, plate-based method. The assay involves adding NanoLuc luciferase and a cell-permeant prosubstrate to cells in culture. Viable cells reduce the proprietary prosubstrate to generate a substrate for NanoLuc luciferase. This substrate diffuses from cells into the surrounding culture medium, where it is rapidly used by the NanoLuc Enzyme to produce a luminescent signal. The signal correlates with the number of viable cells, making the assay well suited for cytotoxicity studies.
Tox21 Assay Protocol Summary:
The mixture of Hek293 cell suspension and reagents were dispensed at 600cells/6 ul/well in 1536-well tissue culture treated black solid bottom plates using a Multidrop dispenser. After the assay plates were incubated at a 37 C/5% CO2 incubator for 5 hours, 23 nL of compounds dissolved in DMSO, positive and negative controls was transferred to the assay plate by a pintool work station. The plates were incubated at 37 C for 40 hours. The luminescence intensity were measured at 0h, 8h, 16h, 24h, 32h and 40h time points using ViewLux plate reader during compound treatment.
Take `C=CCOCC(CC)(CO)COCC=C`: the “activity change, negative = cytotoxicity” value was 3.13%.
In the case of `O=C1CCCCCCCCCCCN1`, the Potency entry is “inactive”.
As to `NS(=O)(=O)c1ccc(C(=O)O)cc1`, the “activity change, negative = cytotoxicity” value was 2.41% [at 35.3 µM].
On the same count and under the same terms, in the case of `C[N+](C)(C)CC(O)CC(=O)[O-]` (stereo not given) it was -7.31% [at 35.3 µM]; in that of `CO/N=C(/C(=O)N[C@@H]1C(=O)N2C(C(=O)OCOC(=O)C(C)(C)C)=C(C)CS[C@H]12)c1csc(N)n1`, 7.08% [at 35.3 µM]; in that of `N#Cc1ccc(C2CCCc3cncn32)cc1` (stereo not given), 5.1% [at 35.3 µM].
On to `OCCOc1ccc(OCCO)cc1`, for which the “activity change, negative = cytotoxicity” value was 15.1%.
Still for that read-out and setting: in the case of `CN(C)CCCNCCCN(C)C` it was 3.68%; in that of `NC(=O)c1ccc(N)cc1`, -2.01%.
Consider `CC(=O)N(CC(O)CO)c1c(I)c(C(=O)NCCO)c(I)c(C(=O)NCC(O)CO)c1I` (stereo not given), for which the “activity change, negative = cytotoxicity” value was 6.64% [at 35.3 µM].
Still for that read-out and setting: in the case of `CC/C=C\CC/C=C/C(OCC)OCC` it was 26.6%.
Same read-out and setting: in the case of `C/C=C(\C)C#N` it was -0.86%.
The same measure, in the same setting: in the case of `CN1CC(=O)NC1=N` it was 14.4% [at 35.3 µM]; in that of `CC(=O)OCC(=O)[C@@]1(O)CC[C@H]2[C@@H]3CCC4=CC(=O)CC[C@]4(C)[C@H]3C(=O)C[C@@]21C`, -7.93% [at 35.3 µM].
With `O=C[C@H](O)[C@@H](O)[C@H](O)[C@H](O)CO`, the “activity change, negative = cytotoxicity” value is 14.5%.
Same read-out and setting: next, `CN1N=C(C(N)=O)CCC1=O`: 3.1% [at 35.3 µM].
As for `O=c1n(CCO)c(=O)n(CCO)c(=O)n1CCO`, the Potency entry was “inactive”.
For the molecule `CCO/C([O-])=N/c1c[n+](N2CCOCC2)no1`, the “activity change, negative = cytotoxicity” value is 5.17% [at 35.3 µM].
On the same count and under the same terms, in the case of `CC(NC(CCc1ccccc1)C(=O)O)C(=O)N1C(=O)N(C)CC1C(=O)O` (stereo not given) it was 2.76% [at 35.3 µM].
Turning to `C[N+](C)(C)CCCCCC[N+](C)(C)C`, the Potency result was “inactive”.
The same measure, in the same setting: next, `OC[C@]1(O)OC[C@@H](O)[C@H](O)[C@@H]1O`: “inactive”.
As to `CCCCOCCOCCOCc1cc2c(cc1CCC)OCO2`, the “activity change, negative = cytotoxicity” value was -18.8% [at 35.3 µM].
Still for that read-out and setting: in the case of `CC(C)(C)NCCNC(C)(C)C` it was -1.24%.
Same read-out and setting: next, `CCCc1cc(C(N)=S)ccn1`: 4.52% [at 35.3 µM].
Same read-out and setting: next, `C[C@](N)(Cc1ccc(O)cc1)C(=O)O`: 0.918% [at 6.97 µM]; `c1ccc([C@H]2CN3CCSC3=N2)cc1`: 9.32% [at 35.3 µM]; `C1CN(CCOCCN2CCOCC2)CCO1`: 13.1%.
With `CC(C)(O)C#CC(C)(C)O`, the “activity change, negative = cytotoxicity” value is 6.78%.
In the case of `O=c1cc(-c2ccccc2)oc2ccccc12`, the Potency was 17.4 µM (active) and 7.71 µM (active).
In the case of `CCCCCCCCS(=O)(=O)Cl`, the “activity change, negative = cytotoxicity” value was 1.73%.
On the same count and under the same terms, next, `Cc1sccc1Br`: 6.07% [at 35.3 µM].
Still for that read-out and setting: in the case of `CCCCCSCCCCC` it was 0.335%.
Same read-out and setting: next, `CCCCCCCCCCCCN(CCCCCCCCCCCC)CCCCCCCCCCCC`: 0.0394%; `CCN(CC)CCOCCOC(=O)C1(c2ccccc2)CCCC1`: -6.9% [at 35.3 µM].
`NS(=O)(=O)c1cc2c(cc1Cl)NC(C1CC3C=CC1C3)NS2(=O)=O` (stereo not given): the “activity change, negative = cytotoxicity” value is 15.6% [at 35.3 µM].
On the same count and under the same terms, in the case of `CS(=O)(=O)O` it was 1.2%; in that of `CCCCNC(=O)NCCCC`, 4.5%.
On the same count and under the same terms, in the case of `CC(=O)CC(C)C` it was 14.8%; in that of `CCC(C)S` (stereo not given), 1.35% [at 2.72 µM]; in that of `OCCCC1CCCCC1`, 3.82%.
